This experiment concerns the target PADI4, Q9UM07. Nature of the experiment: log2 enrichment score relative to parent PADI4_3 peptide (binding to PADI4); higher = tighter binding than parent. The conditions noted are these: CaCl2: 10 mM. The method, then: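 Deep mutational scan of the cyclic peptide PADI4_3 (ClAc-D-Tyr1 initiator, thioether-cyclised to Cys12, C-terminal Gly plus HA tag, mRNA-displayed). Positions 2-11 were each randomised by NNK codons; Met was reprogrammed as N-methyl-alanine (MeA). One round of equilibrium panning against bead-immobilised human PADI4 (100 nM, 10 mM CaCl2, RT). Log2 enrichment (bound/input frequency) relative to the parent sequence (0 = parent), mean of three independent selections.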

PADI4, Q9UM07, sequence (Q9UM07 whole entry): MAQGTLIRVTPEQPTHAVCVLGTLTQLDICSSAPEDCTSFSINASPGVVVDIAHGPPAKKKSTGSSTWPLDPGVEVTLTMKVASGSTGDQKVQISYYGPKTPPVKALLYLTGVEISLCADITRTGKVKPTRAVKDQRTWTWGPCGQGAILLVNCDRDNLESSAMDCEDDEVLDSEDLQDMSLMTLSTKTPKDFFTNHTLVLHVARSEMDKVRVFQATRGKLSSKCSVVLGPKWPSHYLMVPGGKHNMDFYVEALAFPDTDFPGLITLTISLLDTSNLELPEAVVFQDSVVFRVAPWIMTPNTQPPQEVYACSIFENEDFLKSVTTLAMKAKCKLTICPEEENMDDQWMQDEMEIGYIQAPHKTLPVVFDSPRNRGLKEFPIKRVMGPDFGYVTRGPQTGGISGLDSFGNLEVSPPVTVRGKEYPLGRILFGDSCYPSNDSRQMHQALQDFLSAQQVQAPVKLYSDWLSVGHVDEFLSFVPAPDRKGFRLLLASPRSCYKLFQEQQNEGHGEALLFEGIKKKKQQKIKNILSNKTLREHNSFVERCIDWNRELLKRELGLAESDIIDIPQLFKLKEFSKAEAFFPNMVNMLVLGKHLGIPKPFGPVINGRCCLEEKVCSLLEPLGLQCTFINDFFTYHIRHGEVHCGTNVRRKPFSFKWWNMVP

YRDHHYRHPKWCG [PADI4_3_Y11W Y11W]: the log2 enrichment score is -2.51.

On to YRWHHYRHPKYCG [PADI4_3_D3W D3W], for which the log2 enrichment score was -3.57.

YRDHHYRHPKYCG [PADI4_3_P9P P9P]: the log2 enrichment score worked out at 0.

Regarding YRDHHYRHPKFCG [PADI4_3_Y11F Y11F], the log2 enrichment score is -2.66.

Turning to YRDHHYYHPKYCG [PADI4_3_R7Y R7Y], the log2 enrichment score is -0.78.

On to YRDHHYRHPKHCG [PADI4_3_Y11H Y11H], for which the log2 enrichment score is -2.81.

Take YRDHVYRHPKYCG [PADI4_3_H5V H5V]: the log2 enrichment score was -3.

For the molecule YRDHHWRHPKYCG [PADI4_3_Y6W Y6W], the log2 enrichment score is -2.2.

As for YRDHHYRWPKYCG [PADI4_3_H8W H8W], the log2 enrichment score was -3.81.

With YRDHHYRHFKYCG [PADI4_3_P9F P9F], the log2 enrichment score was -2.05.

On to YRDHHYPHPKYCG [PADI4_3_R7P R7P], for which the log2 enrichment score is -4.46.

Regarding YWDHHYRHPKYCG [PADI4_3_R2W R2W], the log2 enrichment score was -2.67.

YRDHHYRPPKYCG [PADI4_3_H8P H8P]: the log2 enrichment score is -4.28.

For YVDHHYRHPKYCG [PADI4_3_R2V R2V], the log2 enrichment score was -1.2.

On to YHDHHYRHPKYCG [PADI4_3_R2H R2H], for which the log2 enrichment score is -2.21.

As for YRDHHYRVPKYCG [PADI4_3_H8V H8V], the log2 enrichment score is -3.3.

As to YRDHHYVHPKYCG [PADI4_3_R7V R7V], the log2 enrichment score was -1.6.

For YRDHHYRHVKYCG [PADI4_3_P9V P9V], the log2 enrichment score was -1.8.

In the case of YRDHHYRHPKPCG [PADI4_3_Y11P Y11P], the log2 enrichment score is -4.34.

On to YRFHHYRHPKYCG [PADI4_3_D3F D3F], for which the log2 enrichment score was -4.36.

On to YRDHHVRHPKYCG [PADI4_3_Y6V Y6V], for which the log2 enrichment score is -2.3.

As to YRDPHYRHPKYCG [PADI4_3_H4P H4P], the log2 enrichment score is -2.66.

In the case of YRDHHYRHPHYCG [PADI4_3_K10H K10H], the log2 enrichment score was -1.

With YPDHHYRHPKYCG [PADI4_3_R2P R2P], the log2 enrichment score was -2.67.

In the case of YRDHHYRHWKYCG [PADI4_3_P9W P9W], the log2 enrichment score was -2.

For the molecule YRDHHYRHPVYCG [PADI4_3_K10V K10V], the log2 enrichment score worked out at 2.58.

Consider YRDHHYRHYKYCG [PADI4_3_P9Y P9Y], for which the log2 enrichment score is -2.

In the case of YRDHHFRHPKYCG [PADI4_3_Y6F Y6F], the log2 enrichment score is -0.749.

For YRDHHYRHHKYCG [PADI4_3_P9H P9H], the log2 enrichment score is -2.06.

With YRDHHYRHPWYCG [PADI4_3_K10W K10W], the log2 enrichment score was -0.93.

Turning to YRDFHYRHPKYCG [PADI4_3_H4F H4F], the log2 enrichment score was -3.79.

For the molecule YRDHHYRHPYYCG [PADI4_3_K10Y K10Y], the log2 enrichment score is -0.51.

Take YRYHHYRHPKYCG [PADI4_3_D3Y D3Y]: the log2 enrichment score is -3.73.

In the case of YRDHWYRHPKYCG [PADI4_3_H5W H5W], the log2 enrichment score was -4.12.

Turning to YRDYHYRHPKYCG [PADI4_3_H4Y H4Y], the log2 enrichment score was -3.97.

As to YRDHHPRHPKYCG [PADI4_3_Y6P Y6P], the log2 enrichment score was -2.49.

YRDHYYRHPKYCG [PADI4_3_H5Y H5Y]: the log2 enrichment score was -4.14.

On to YRPHHYRHPKYCG [PADI4_3_D3P D3P], for which the log2 enrichment score is -2.96.

Regarding YRDLHYRHPKYCG [PADI4_3_H4L H4L], the log2 enrichment score is -1.52.

For YRDHHYWHPKYCG [PADI4_3_R7W R7W], the log2 enrichment score amounted to 1.07.

YRDWHYRHPKYCG [PADI4_3_H4W H4W]: the log2 enrichment score is -3.44.

For YRDHHYRHPKYCG [PADI4_3_Y11Y Y11Y], the log2 enrichment score was 0.

As to YRDHFYRHPKYCG [PADI4_3_H5F H5F], the log2 enrichment score is -4.31.

On to YRDHHYRYPKYCG [PADI4_3_H8Y H8Y], for which the log2 enrichment score was -3.56.

As to YRDHHYFHPKYCG [PADI4_3_R7F R7F], the log2 enrichment score was -0.962.

Regarding YRDHHYRHPKYCG [PADI4_3_Y6Y Y6Y], the log2 enrichment score was found to be 0.

With YRDHHHRHPKYCG [PADI4_3_Y6H Y6H], the log2 enrichment score is 0.321.

On to YRDHHYRFPKYCG [PADI4_3_H8F H8F], for which the log2 enrichment score is -3.69.

With YRDHHYRHPFYCG [PADI4_3_K10F K10F], the log2 enrichment score is -0.468.

Take YFDHHYRHPKYCG [PADI4_3_R2F R2F]: the log2 enrichment score is -2.57.

Turning to YRDHHYRHPPYCG [PADI4_3_K10P K10P], the log2 enrichment score is -3.67.

As for YRDHHYRHPKVCG [PADI4_3_Y11V Y11V], the log2 enrichment score was -4.2.

Turning to YRDHHYHHPKYCG [PADI4_3_R7H R7H], the log2 enrichment score is -1.29.

Turning to YRDHPYRHPKYCG [PADI4_3_H5P H5P], the log2 enrichment score was -3.95.

On to YRDHHYRHPKYCG [PADI4_3_H5H H5H], for which the log2 enrichment score is 0.

In the case of YYDHHYRHPKYCG [PADI4_3_R2Y R2Y], the log2 enrichment score is -2.62.

As for YRDHHYRHPKYCG [PADI4_3_H8H H8H], the log2 enrichment score is 0.

As for YRVHHYRHPKYCG [PADI4_3_D3V D3V], the log2 enrichment score was -3.7.

As to YRDVHYRHPKYCG [PADI4_3_H4V H4V], the log2 enrichment score was -2.6.

These data come from the supplement of paper PMC11555231.
